Among the data in PubChem BioAssay (EPA / NIEHS) are outcome and AC50 values, retold here.

Results filed as inconclusive are left out. The source made the active and inactive calls. The calls were made as follows, unless noted: active = hit-call score of the fitted dose curve at least 0.9, where 1 is the maximum; inconclusive = response in the unintended direction; inactive = score below 0.9.

Assay [1] is described as follows: TOX21_p53_BLA_p2_viability: Viability Assessment in the Tox21 HCT-116 p53 Agonism Beta-lactamase Assay, Phase 2 (AID 2283591).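 Also: actives lower the ATP signal meaning cytotoxicity.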 The gist of the method:
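HCT-116 p53-bla cells (4000/well) rested 5 h at 37C, then received compounds in DMSO (217-fold dilution) for 16 h at 37C, 5% CO2. After the CCF4 read, CellTiter-Glo was added; ATP luminescence was read after 30 min at room temperature.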

Assay [2] is described as follows: TOX21_p53_BLA_p3_viability: Viability Assessment in the Tox21 HCT-116 p53 Agonism Beta-lactamase Assay, Phase 3 (AID 2283593).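 Also: cells exposed to compound for 16 h before reading.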 In a few lines:
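HCT-116 cells (4000/well) rested 5 h at 37C, then got DMSO compounds by pin tool (217-fold dilution) for 16 h at 37C, 5% CO2. After the bla read, CellTiter-Glo was added and luminescence read at 30 min, room temperature.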

The nature of assay [3]: TOX21_p53_BLA_p4_viability: Viability Assessment in the Tox21 HCT-116 p53 Agonism Beta-lactamase Assay, Phase 4 (AID 2283597).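 Also: hits lower the luminescence signal meaning cytotoxicity.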 In a few lines:
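Readout: ATP luminescence (CellTiter-Glo), measured 30 min after reagent addition at RT. The reagent followed a 2 h CCF4-AM incubation, and the cells had been exposed to compound for 16 h at 37C.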

A short description of assay [4]: TOX21_p53_BLA_p5_viability: Viability Assessment in the Tox21 HCT-116 p53 Agonism Beta-lactamase Assay, Phase 5 (AID 2283600). In a few lines:
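Workflow: seed 4000 cells per well, wait 5 h, add compounds (DMSO, 217-fold dilution), incubate 16 h, load CCF4-AM 2 h, add CellTiter-Glo, read luminescence after 30 min.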

Assay [5] concerns the target Cellular tumor antigen p53 (Homo sapiens) (UniProt P04637). The experiment in a line: TOX21_p53_BLA_p4_ratio: Tox21 HCT-116 p53 Agonism Beta-lactamase Assay, Ratio, Phase 4 (AID 2283601). The gist of the method:
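HCT116 cells carrying an inducible beta-lactamase reporter were plated at 4000 cells/well, rested 5 h, then exposed to compounds in DMSO (217-fold dilution) for 16 h at 37C. CCF4-AM substrate was loaded 2 h at room temperature; 460/530 nm emission ratio scored gain-of-signal versus DMSO.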

For assay [6] the target is unchanged. The experiment in a line: TOX21_p53_BLA_p5_ratio: Tox21 HCT-116 p53 Agonism Beta-lactamase Assay, Ratio, Phase 5 (AID 2283599). The gist of the method: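 HCT-116 cells carrying a p53-inducible beta-lactamase reporter were seeded at 4000 cells/well and dosed after 5 h with compound in DMSO (217-fold dilution). After 16 h at 37C, CCF4-AM substrate was added for 2 h, and the 460/530 nm emission ratio was scored as gain-of-signal versus DMSO.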

In assay [7] the target is PGR (gene 5241) (UniProt P06401). Briefly: TOX21_PR_BLA_Followup_Antagonist_ratio: Tox21 HEK293 Progesterone Receptor (PR) Antagonism Beta-lactamase Follow-Up Assay, Ratio (AID 2283934).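 Also: PR-UAS-bla HEK293T cells stimulated with 1 nM R5020 agonist for 16 hr.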 The gist of the method: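 Readout is the blue/green (ch2/ch1) substrate cleavage ratio after 2 hours at room temperature, following 16 hr co-treatment of PR-bla HEK293T cells with compound and 1nM promegestone. Multiplexed CellTiter-Glo viability flags cytotoxicity; DMSO baseline.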

Assay [8] in a line: TOX21_PR_BLA_Followup_Agonist_viability: Viability Assessment in the Tox21 HEK293 Progesterone Receptor (PR) Agonism Beta-lactamase Follow-Up Assay (AID 2283935).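 Also: signal loss means lower viability so actives are cytotoxic.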 In a few lines:
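Run multiplexed with the beta-lactamase FRET read, this endpoint measures ATP by CellTiter-Glo luminescence (30 min, room temperature). PR-UAS-bla HEK293T cells received compound 6 hr after plating and were then incubated 16 hr at 37C in 2% stripped serum.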

The nature of assay [9]: TOX21_PR_BLA_Followup_Antagonist_viability: Viability Assessment in the Tox21 HEK293 Progesterone Receptor (PR) Antagonism Beta-lactamase Follow-Up Assay (AID 2283936).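 Also: cells exposed to compound with R5020 agonist for 16 h; hits lower the luminescence signal meaning cytotoxicity.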 In a few lines:
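PR-UAS-bla HEK293T cells in medium with 2% charcoal-stripped FBS were treated with compounds plus R5020 for 16 hr at 37C. After the beta-lactamase read, CellTiter-Glo was added to the same wells and luminescence read after 30 min at room temperature.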

In assay [10] the target is PGR (gene 5241) (UniProt P06401). The experiment in a line: TOX21_PR_LUC_Followup_Agonist: Tox21 HEK293 Progesterone Receptor (PR) Agonism Luciferase Follow-Up Assay (AID 2283937; active = hit-call score of the fitted dose curve at least 0.9, where 1 is the maximum; inactive = score below 0.9). The gist of the method: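 Agonism scored as luciferase induction over DMSO, read by ONE-Glo after 30 min at RT. Compounds were incubated 16 h at 37C on HEK293-PR-A-luc cells (3,000/well, pre-plated 5 h) previously grown 5 days in charcoal-stripped serum.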

For assay [11] the target is unchanged. Briefly: TOX21_PR_LUC_Followup_Antagonist: Tox21 HEK293 Progesterone Receptor (PR) Antagonism Luciferase Follow-Up Assay (AID 2283938).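 Also: curve fitted upward as signal gain over DMSO baseline despite antagonist label.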 The gist of the method:
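Cells are grown 5 days in charcoal-stripped-FBS assay medium, plated, left 5 h, then dosed with compound and incubated 16 h. ONE-Glo reagent is added and luminescence read after 30 min.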

Assay [12] is described as follows: TOX21_PR_LUC_Followup_Agonist_viability: Viability Assessment in the Tox21 HEK293 Progesterone Receptor (PR) Agonism Luciferase Follow-Up Assay (AID 2283941).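 Also: loss of signal means cytotoxicity so actives lower viability.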 In a few lines:
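Cytotoxicity counter-readout in the PR-A luciferase reporter line HEK293, with 16 h compound exposure at 37C after cells were cultured in charcoal-stripped serum. Cellular ATP quantified by CellTiter-Glo luminescence.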

Assay [13] is described as follows: CCTE_Harrill_HTTr_Viability_MCF7: CCTE's 6-hour Cell Viability Assessment for the High-Throughput Transcriptomics (HTTr) Platform, in MCF-7 cells cultured in DMEM + 10% fetal bovine serum, Harrill Lab (AID 2284010; active = hit-call score of the fitted dose curve at least 0.9, where 1 is the maximum; inactive = score below 0.9). The gist of the method: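 Propidium iodide exclusion, imaged by high-content analysis, gauged viability after a six-hour exposure across eight concentrations. Cells were MCF-7 grown in DMEM with 10% fetal bovine serum; fits run in both directions against DMSO.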

Assay [14] can be described thus: CCTE_Harrill_HTTr_Apoptosis_MCF7: CCTE's 6-hour Apoptosis Assessment for the High-Throughput Transcriptomics (HTTr) Platform, in MCF-7 cells cultured in DMEM + 10% fetal bovine serum, Harrill Lab (AID 2284011; active = hit-call score of the fitted dose curve at least 0.9, where 1 is the maximum; inactive = score below 0.9). In a few lines:
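MCF-7 (DMEM + 10% FBS), 384-well; 8-pt dilution series, 6 h chemical exposure; caspase-3/7 activation via CellEvent Caspase 3/7 Green, HCI; bidirectional fit vs DMSO.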

For assay [15], the target named is Thyroid hormone receptor alpha (Rattus norvegicus) + Thyroid hormone receptor beta (Rattus norvegicus) (UniProt P18113+P63059). Briefly: TOX21_TR_LUC_GH3_Antagonist_Followup: Tox21 GH3 Thyroid Hormone Receptor Antagonism Luciferase Follow-Up Assay (AID 2283942). The gist of the method: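 In a GH3 luciferase reporter line, test chemicals spanning 92 uM to 5nM final are co-incubated 24 h with 1.0 nM T3. Activity is expressed as relative luminescence units and analysed relative to DMSO.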

The target in the next assay is THRA (gene 7067) (UniProt P10827). Briefly: TOX21_TRA_COA_Antagonist_Followup_ratio: Tox21 Thyroid Hormone Receptor alpha Antagonism through Coactivator Recruitment Follow-Up Assay, Ratio (AID 2283953). In a few lines:
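GST-TRα LBD 2.5 nM, BSA 0.10%, + cpd; then FITC-SRC-2 peptide 200 nM + Tb-anti-GST Ab 2 nM. TR-FRET ratio 520/495 nm. Norm: DMSO = 0%, T3 = 100%.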

Assay [16] is described as follows: TOX21_TRB_BLA_Antagonist_Followup_viability: Viability Assessment in the Tox21 Thyroid Hormone Receptor beta Antagonism Beta-lactamase (BLA) Follow-Up Assay (AID 2283961). In a few lines:
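TRβ-bla HEK293T (human TRβ LBD fused to GAL4 DBD), 3,000 cells/well, 2% charcoal-stripped FBS, phenol red-free medium; 18 h compound exposure, 37C; CellTiter-Glo 30 min RT; luminescence, loss-of-signal readout.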

For a further assay, the target named is THRB (gene 7068) (UniProt P10828). Briefly: TOX21_TRB_COA_Antagonist_Followup_ratio: Tox21 Thyroid Hormone Receptor beta Antagonism through Coactivator Recruitment Follow-Up Assay, Ratio (AID 2283967). The gist of the method: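 Coactivator (SRC-2) recruitment to purified GST-TRβ ligand-binding domain is monitored by terbium-to-fluorescein energy transfer, emission ratio 520:495 nm. DMSO wells define 0% and T3 wells 100% activity.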

Assay [17] can be described thus: TOX21_TR_RXR_BLA_Antagonist_Followup_viability: Viability Assessment in the Tox21 Thyroid Hormone Receptor beta Retinoid X Receptor alpha (RXRa) Antagonism Beta-lactamase (BLA) Follow-Up Assay (AID 2283979). The gist of the method: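 RXRa-UAS-bla HEK293T cells seeded 2,500/well in phenol red-free DMEM with 2% charcoal-stripped FBS, attached 5 h, then exposed to compounds at 11 concentrations in triplicate for 16 h at 37C/5% CO2. Viability read by CellTiter-Glo ATP luminescence; bidirectional fit versus DMSO.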

PGR (gene 5241), sequence (P06401 whole entry, looked up): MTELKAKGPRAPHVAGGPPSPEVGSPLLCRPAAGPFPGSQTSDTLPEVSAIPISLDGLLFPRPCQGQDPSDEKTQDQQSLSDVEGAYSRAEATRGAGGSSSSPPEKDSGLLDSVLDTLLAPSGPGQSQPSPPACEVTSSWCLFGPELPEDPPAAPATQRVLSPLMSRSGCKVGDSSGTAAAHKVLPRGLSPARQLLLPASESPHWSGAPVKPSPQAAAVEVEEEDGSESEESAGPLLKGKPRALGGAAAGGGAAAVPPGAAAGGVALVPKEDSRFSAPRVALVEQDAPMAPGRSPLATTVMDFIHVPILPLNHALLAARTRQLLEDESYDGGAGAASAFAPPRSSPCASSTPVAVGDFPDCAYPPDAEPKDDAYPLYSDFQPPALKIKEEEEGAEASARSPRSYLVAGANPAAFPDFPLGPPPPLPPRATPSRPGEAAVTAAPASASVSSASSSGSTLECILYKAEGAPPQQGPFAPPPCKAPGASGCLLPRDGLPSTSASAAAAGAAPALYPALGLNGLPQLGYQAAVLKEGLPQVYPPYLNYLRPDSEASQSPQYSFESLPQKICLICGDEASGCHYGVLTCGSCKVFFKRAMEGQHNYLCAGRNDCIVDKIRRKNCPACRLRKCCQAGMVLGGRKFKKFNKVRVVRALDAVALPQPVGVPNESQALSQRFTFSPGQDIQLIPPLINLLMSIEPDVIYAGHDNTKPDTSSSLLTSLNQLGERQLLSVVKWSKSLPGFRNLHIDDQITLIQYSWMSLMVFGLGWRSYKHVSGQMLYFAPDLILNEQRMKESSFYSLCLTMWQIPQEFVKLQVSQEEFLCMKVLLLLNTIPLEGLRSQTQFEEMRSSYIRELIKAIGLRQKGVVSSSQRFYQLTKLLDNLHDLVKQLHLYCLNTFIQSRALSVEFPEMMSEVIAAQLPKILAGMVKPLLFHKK
Cellular tumor antigen p53 (Homo sapiens), sequence (P04637 whole entry, looked up): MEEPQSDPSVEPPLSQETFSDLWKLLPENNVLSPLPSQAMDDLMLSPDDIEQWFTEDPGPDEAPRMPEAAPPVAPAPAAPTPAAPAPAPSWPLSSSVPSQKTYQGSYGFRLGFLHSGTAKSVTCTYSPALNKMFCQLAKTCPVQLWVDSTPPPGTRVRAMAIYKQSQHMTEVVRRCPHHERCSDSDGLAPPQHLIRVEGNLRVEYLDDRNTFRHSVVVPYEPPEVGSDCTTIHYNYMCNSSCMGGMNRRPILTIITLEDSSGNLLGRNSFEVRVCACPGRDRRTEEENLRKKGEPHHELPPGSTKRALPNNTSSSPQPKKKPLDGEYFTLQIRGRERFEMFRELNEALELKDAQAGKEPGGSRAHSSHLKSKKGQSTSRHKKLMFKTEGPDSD
THRB (gene 7068), sequence (P10828 whole entry, looked up, the tested form may be a part): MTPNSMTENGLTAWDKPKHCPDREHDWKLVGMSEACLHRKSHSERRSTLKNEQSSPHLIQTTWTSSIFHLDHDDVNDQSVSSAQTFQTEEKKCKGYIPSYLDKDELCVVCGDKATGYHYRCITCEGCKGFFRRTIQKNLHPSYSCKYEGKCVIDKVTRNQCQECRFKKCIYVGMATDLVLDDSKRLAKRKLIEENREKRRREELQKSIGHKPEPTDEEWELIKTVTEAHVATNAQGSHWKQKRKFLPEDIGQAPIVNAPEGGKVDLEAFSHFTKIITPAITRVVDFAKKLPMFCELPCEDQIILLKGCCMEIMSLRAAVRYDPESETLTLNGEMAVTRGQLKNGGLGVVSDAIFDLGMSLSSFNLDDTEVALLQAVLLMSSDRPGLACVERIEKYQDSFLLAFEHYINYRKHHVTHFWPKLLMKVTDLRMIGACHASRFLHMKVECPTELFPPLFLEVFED
THRA (gene 7067), sequence (P10827 whole entry, looked up, the tested form may be a part): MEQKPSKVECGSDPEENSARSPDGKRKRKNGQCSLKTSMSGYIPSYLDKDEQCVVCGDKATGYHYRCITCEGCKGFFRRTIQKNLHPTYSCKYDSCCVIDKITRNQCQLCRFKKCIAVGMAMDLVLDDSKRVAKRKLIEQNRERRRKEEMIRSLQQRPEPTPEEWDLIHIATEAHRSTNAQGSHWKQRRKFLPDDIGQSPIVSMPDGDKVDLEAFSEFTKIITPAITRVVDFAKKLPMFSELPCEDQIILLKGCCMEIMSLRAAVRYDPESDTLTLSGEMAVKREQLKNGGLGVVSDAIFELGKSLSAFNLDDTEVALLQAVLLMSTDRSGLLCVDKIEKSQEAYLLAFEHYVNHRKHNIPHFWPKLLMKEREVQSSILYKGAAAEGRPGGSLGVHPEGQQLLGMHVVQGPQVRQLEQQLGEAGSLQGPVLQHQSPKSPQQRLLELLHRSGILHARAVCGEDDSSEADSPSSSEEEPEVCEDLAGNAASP

On to `O=C(OCC1(COC(=O)c2cccnc2)CCCC(COC(=O)c2cccnc2)(COC(=O)c2cccnc2)C1O)c1cccnc1`, for which the compound was called inactive in assay [1], in [2], in assay [3] and in assay [4].
Turning to `CC1=C(C)C(=O)C(C(CCCCCC(=O)O)c2ccccc2)=C(C)C1=O` (configuration not stated), the result in assay [1], in [2], in [3], in assay [4] and in assay [5] was inactive.
Consider `Cc1ccc(N(CCO)CCO)cc1`, for which the outcome in [1], in assay [2], in [6], in [4] and in assay [5] was inactive.
Turning to `CCOC(=O)C(C)O` (configuration not stated), the compound was classed as inactive in [1], in assay [2], in [3], in assay [4] and in assay [5].
On to `CC(C)Nc1cccnc1N1CCN(C(=O)c2cc3cc(NS(C)(=O)=O)ccc3[nH]2)CC1`, for which the compound was called inactive in [1], in assay [2], in assay [3], in assay [4] and in assay [5].
Take `CCN(CCCCOC(=O)c1ccc(OC)c(OC)c1)C(C)Cc1ccc(OC)cc1` (configuration not stated): the result in assay [1], in assay [2], in assay [3] and in assay [5] was inactive.
Regarding `C=CC(=O)OCCCl`, the outcome in assay [1], in assay [2] and in [4] was inactive.
Regarding `CCN(CC)C(=O)c1cccnc1`, the compound was classed as inactive in assay [1], in assay [2], in assay [3], in assay [4] and in assay [5].
As for `O=C(O)C(=O)Cc1ccccc1`, the result in assay [1], in assay [2], in assay [6] and in [5] was inactive.
As to `CC1CCc2nccnc21` (configuration not stated), the outcome in [1], in assay [2] and in assay [4] was inactive.
Take `Cc1cc(C)c(C=C2C(=O)Nc3ccccc32)[nH]1`: the compound was called inactive (in [1]; in assay [2]; in assay [3]; in assay [4]; in the assay with PGR (gene 5241) [7]; in assay [8]). The outcome (in assay [9]; with PGR (gene 5241) [10]; with PGR (gene 5241) [11]; in [12]; in assay [13]) was inactive. Besides, the AC50 in assay [14] was 15.2 µM (active).
As to `CC(C(=O)O)c1ccc(N2Cc3ccccc3C2=O)cc1` (configuration not stated), the result (in assay [1]; in [2]; in assay [3]; in assay [5]; in assay [15]; with THRA (gene 7067)) was inactive. Further, the result (in [16]; with THRB (gene 7068); in assay [17]) was inactive.
`O=C(O)CN(CC(=O)O)CC1=CC2C(=CC1=O)Oc1cc(O)c(CN(CC(=O)O)CC(=O)O)cc1C21OC(=O)c2ccccc21` (configuration not stated): the compound was classed as inactive in assay [1], in [2] and in assay [4].
In the case of `O=C(O)c1cccc(/C=C2/C[C@@H]3[C@@H](/C=C/[C@@H](O)C4CCCCC4)[C@H](O)C[C@@H]3O2)c1`, the outcome in [1], in assay [2], in [6], in assay [4] and in assay [5] was inactive.
In the case of `CC(C)OC(C)C`, the result in [1], in assay [2], in assay [6], in assay [4] and in assay [5] was inactive.
